Results taken from ChEMBL document CHEMBL3433997, “St. Jude Leishmania screening dataset” (2016).

Key:
Type in all cases: functional
[1] = target: Solute carrier family 2, facilitated glucose transporter member 1 (Homo sapiens) (UniProt P11166); test: ST_JUDE_LEISH: Cytotoxicity at 2uM final concentration against transgenic Leishmania Mexicana promastigotes LmGLUT1 that are glucose transport deficient and complemented with the human glucose transporter GLUT1. Activity is measured by DNA content using SYBR green in vitro
[2] = target: Hexose transporter 1 (Plasmodium falciparum) (UniProt O97467); test: ST_JUDE_LEISH: Cytotoxicity at 2uM final concentration against transgenic Leishmania Mexicana promastigotes LmPfHT that are glucose transport deficient and complemented with the Plasmodium falciparum hexose transporter. Activity is measured by DNA content using SYBR green in vitro
[3] = target: Glucose transporter (Leishmania mexicana) (UniProt O61059); test: ST_JUDE_LEISH: Cytotoxicity at 2uM final concentration against transgenic Leishmania Mexicana promastigotes LmGT2 that are glucose transport deficient and complemented with the L. Mexicana glucose transporter 2. Activity is measured by DNA content using SYBR green in vitro

Sequence of Solute carrier family 2, facilitated glucose transporter member 1 (Homo sapiens) (P11166 whole entry): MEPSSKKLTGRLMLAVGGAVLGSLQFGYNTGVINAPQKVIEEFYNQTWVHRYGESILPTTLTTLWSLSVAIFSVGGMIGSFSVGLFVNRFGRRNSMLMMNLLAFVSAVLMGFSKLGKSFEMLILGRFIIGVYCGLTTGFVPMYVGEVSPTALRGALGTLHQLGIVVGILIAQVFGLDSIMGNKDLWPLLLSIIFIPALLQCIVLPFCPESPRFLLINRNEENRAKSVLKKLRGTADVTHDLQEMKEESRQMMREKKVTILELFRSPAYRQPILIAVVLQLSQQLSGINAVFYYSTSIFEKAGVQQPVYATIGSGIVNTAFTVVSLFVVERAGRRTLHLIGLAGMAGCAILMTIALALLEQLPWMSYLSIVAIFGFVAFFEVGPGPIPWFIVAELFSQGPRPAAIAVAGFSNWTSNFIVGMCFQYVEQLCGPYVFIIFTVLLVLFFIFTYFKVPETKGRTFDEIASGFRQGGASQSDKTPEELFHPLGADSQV

Compound | inhibition [1] [%] | inhibition [2] [%] | inhibition [3] [%]
N#Cc1ccc2c(c1)CCN(CCC1CCC(NC(=O)c3cc4ccc(Cl)cc4[nH]3)CC1)C2 (stereo not drawn) | 1.73 | -0.22 | -0.76
CCCCN(Cc1cc(Cl)c(OC)c(OC)c1)c1ccc(C(O)(C(F)(F)F)C(F)(F)F)cc1 | 1.29 | 4.14 | -0.33
COCCN(C)CCCOc1cc2c(cc1OC)ncn2-c1cc(OCc2ccccc2C(F)(F)F)c(C(N)=O)s1 | 2.27 | 4.55 | 1.49
Cn1cccc1C(=O)NCC(CCNc1cc(=O)c2ccccc2[nH]1)NCc1cc(Br)cc(Br)c1 (stereo not drawn) | 0.88 | 2.6 | 1.58
Cc1cc(NCC(C)C)c2[nH]nc(-c3ccccc3)c2n1 | 2.41 | 3.39 | 1.69
COc1ccccc1C1CCN(C2CCC(NC(=O)/C=C/c3ccc(C(F)(F)F)cc3F)CC2)CC1 (stereo not drawn) | 0.47 | 1.54 | -0.44
COc1ccc(-c2ccc(NC(=O)c3cccc(Cl)c3)cc2)cc1CN(C)CCO | 1.99 | 0.94 | -1.71
CC(C)c1ccc(S(=O)(=O)N(c2ccc3c(c2)OCO3)C2CCN(Cc3ccccc3)C2)cc1 (stereo not drawn) | -0.01 | -0.17 | 0.98
Cc1cccc(CC(=N)NCCCCCCNC(=N)Cc2cccc(C)c2)c1 | 0.27 | 0.31 | -2.06
Cn1nccc1C(=O)NCCNCc1ccc(-c2ccc(-c3nc4cc(C(F)(F)F)ccc4[nH]3)cc2)cc1 | 6.01 | 0.59 | 4.43
COCCOc1ccc(Nc2nccc(-c3c(-c4cccc(NC(=O)c5c(F)cccc5F)c4)nn4ccccc34)n2)cc1Cl | 13.5 | 11.1 | 2.52
Cc1ccc(Nc2nc(N/N=C/c3cccc([N+](=O)[O-])c3)nc(Nc3ccccc3)n2)c(C)c1 | 2.34 | 1.33 | -0.87
O=S(=O)(NCCN1CCCC1)c1cccc(-c2ccc(CNCc3ccsc3)cc2)c1 | 2.71 | 1.13 | 3.02
COc1ccc2ncc(F)c(CCN3CC(O)C(CNCc4ccc5c(c4)OCCO5)C3)c2n1 (stereo not drawn) | 6.54 | 4.38 | -0.93
COc1ccc(C=NN=c2cc[nH]c3ccccc23)c2ccccc12 | 2.52 | 7.49 | 5.88
Cc1c(-c2cccc(C(C)(C)NC3CCN(Cc4ccccc4)CC3)c2)cnc(N)c1C | 2.58 | 0.02 | 2.38
COc1cc(C=CC(=O)N2CCN(Cc3cccc(C)c3)CC2)ccc1OCc1c(C)noc1C | 8.31 | 6.88 | 6.13
CCN1CCN(c2cc(C)c3cc(NC(=O)c4cc(OC)cc(OC)c4)ccc3n2)CC1 | -0.26 | 1.03 | 2.19
CC(C)(C)c1ccc(S(=O)(=O)Nc2ccccc2N2CCOCC2)cc1 | 6.54 | 4.11 | 0.2
CS(=O)(=O)CCNCc1nc(-c2ccc3ncnc(Nc4ccc(OCc5cccc(F)c5)c(Cl)c4)c3c2)cs1 | 3.7 | 2.03 | -1.62
O=C(Nc1cccc(-c2nc3ccccc3[nH]2)c1)c1ccc(-c2cccc([N+](=O)[O-])c2)o1 | 4.88 | 5.59 | 7.27
Cn1c(Nc2cc(C(C)(C)C)on2)nc2cc(Nc3ccnc(Nc4cccc(S(=O)(=O)N5CCOCC5)c4)n3)ccc21 | 5.63 | 2.67 | -0.88
Nc1nccc2ccc(-c3ccnc(NCc4cccnc4)n3)cc12 | 9.29 | 7.15 | 11.2
COc1ccc2nccc([C@@H](O)CN3CCC(NC(=O)/C=C/c4cc([N+](=O)[O-])ccc4OC)CC3)c2c1 | 1.12 | 0.92 | 0.53

Compound | inhibition [1] [%] | inhibition [2] [%] | inhibition [3] [%]
CCCCCN1CCN(Cc2cccc(NC(=O)c3ccc(Cl)c(Cl)c3)c2)CC1 | 1.39 | 1.08 | 1.32
Cn1c(NC(=O)C2CCCN(C(=O)c3ccc(O)c(-c4ccc(Cl)c(Cl)c4)c3)C2)nc2ccccc21 (stereo not drawn) | 0.08 | -0.09 | -7.08
CC1(C)NC(N)=NC(=N)N1OCC1CCCCC1 | -0.1 | 1.24 | 0.75
O=C(NCCCN1CCC(N2CCCCC2)CC1)c1ccc2nc(N3CCCCC3)sc2c1 | 5.78 | 8.39 | 8.02
COc1cccc(-c2csc(C(=O)NCC3CCN(Cc4ccc(C(C)(C)C)cc4)C3)c2)c1 (stereo not drawn) | 3.1 | -1.27 | 2.46
O=C(Nc1ccc(S(=O)(=O)N2CCCC2)cc1)c1cc(-c2cccnc2)nc2ccc(Cl)cc12 | 7.34 | 2.97 | 3.06
FC(F)(F)c1ccc2[nH]c(-c3cccc(-c4cccc(CNCCN5CCNCC5)c4)c3)nc2c1 | -0.06 | 3.11 | 1.99
CCNc1cc(C(=O)N[C@@H](Cc2ccccc2Cl)[C@H](O)CNC2CCCCC2)cc(N2CCCCS2(=O)=O)c1 | 0.03 | 0.45 | -2.07
CN1CCc2cc(Br)c(O)cc2C1Cc1ccccc1Cl (stereo not drawn) | -1.43 | -1.61 | -2.87
Cc1cc(C(F)(F)F)n2nc(C(=O)N(Cc3cncn3Cc3ccccc3F)CC3CC3)cc2n1 | -1.46 | -0.8 | -0.18
CC(=O)Nc1ncc(C(=O)Nc2cccc(-c3ccc(-c4nc5cc(F)ccc5[nH]4)cc3)c2)s1 | 4.02 | 1.84 | 2.62
Cc1nc2c(=O)sc3ccccc3c2n1Cc1ccccc1 | 0.4 | 7.03 | -1.55
COc1ccccc1CCNc1ncc(F)c(N[C@@H](Cc2ccccc2)C(=O)NCCc2ccccc2)n1 | 0.53 | -0.37 | 0.24
CCCN1CCN(c2ccccc2NS(=O)(=O)c2ccc(C(=O)Nc3ccc(Cl)cc3)cc2)CC1 | 2.67 | 3.32 | -1.54
Cc1ccc(S(=O)(=O)N(CCCN2CCN(C)CC2)Cc2csc(-c3ccc(CNCc4ccccc4)cc3)n2)cc1 | 9.12 | 7.67 | 9.91
c1cnc2ccc(NCc3ccc(-c4ccc(CNC5CCCC5)cc4)cc3)cc2c1 | 0.93 | 0.1 | -6.73
Cc1nc2nc(N)nc(N)c2c(C)c1Cc1cccc(C#N)c1 | 3.44 | 2.87 | 2.88
Cc1ccc2nc(C)n(C3CCN(C(=O)Cc4ccc(F)c(F)c4)CC3)c2c1 | 2.56 | 2 | 2.78
N=C(N)NC(=O)Nc1cc(Cl)c(Br)c(Cl)c1 | 3 | 6.09 | 2.88
CSc1cccc(Nc2nc3ccc(S(=O)(=O)NC(C)C(C)C)cc3n2[C@H](C)C(C)(C)C)c1 (stereo partly drawn) | 6.73 | 6.18 | 6.54
NCCCNc1ccc(-c2ccc(NC(=O)Nc3cc(C(F)(F)F)ccc3F)cc2)cn1 | 2.29 | 2.81 | 1.11
Cc1ccc2[nH]c(-c3ccccc3)cc(=NN=Cc3cccnc3)c2c1 | 1.16 | 0.03 | -2.99
c1cc(CN2CCCCC2)cc(-c2csc(-c3nc4ccccc4[nH]3)c2)c1 | 5.65 | 4.57 | 2.67
COc1ccc(NC(=O)c2ccc(OCCCCCCCOc3ccc(C(=O)Nc4ccc(OC)c(N5CCN(C)CC5)c4)cc3)cc2)cc1N1CCN(C)CC1 | 0.98 | 0.63 | 1.11

Compound | inhibition [1] [%] | inhibition [2] [%] | inhibition [3] [%]
CN1CCC(NCc2ccc(S(=O)(=O)Nc3ccc(Oc4cccc(Cl)c4)cc3)cc2)CC1 | 1.15 | 1.05 | 0.97
COc1ccc2c(NN=Cc3ccc(F)cc3)ccnc2c1 | 1.29 | 2.43 | 1.85
O=C(c1ccc(F)cc1)N1CCOC(CCN2CCC(c3ccccc3)CC2)(c2ccc(Cl)c(Cl)c2)C1 (stereo not drawn) | 0.53 | 1.42 | 5.2
Cc1cccc(-c2c(C)nc(N)nc2N)c1 | 4.96 | 2.06 | 1.08
O=C(/C=C/c1ccc(Cl)c(Cl)c1)NCCCCCN1CCCN(C(=S)Nc2ccc(Cl)c(Cl)c2)CC1 | -0.53 | -1.2 | 0.13
COc1ccc(N2CCc3c(-c4cccc5cnccc45)cc(C)nc32)c(C)c1 | -0.79 | 0.13 | -0.88
CCOc1ccc2c(c1)N(C(=O)C=Cc1ccccc1)C(C)(C)c1ssc(=S)c1-2 | 0.5 | 0.43 | 0.85
COc1ccc2c(c1)S(=O)(=O)N=C(N1CCCC1c1ccc(Cl)c(Cl)c1)N2C (stereo not drawn) | -1.4 | -0.89 | -1.05
COC(=O)c1ccc(CCCNCC(O)c2cccc(C(F)(F)F)c2)cc1 (stereo not drawn) | 2.51 | 3.05 | 6.4
COc1ccccc1-n1c(SCC(=O)c2ccc3c(c2)CC(=O)N3C)nnc1-c1cccs1 | 24 | 35.2 | 13.3
COc1ccc(CCN2CCC(NCc3cccc(N(C)C)c3)CC2)cc1 | -2.94 | 2.54 | -1.51
CCN1CCN(c2cc(C)c3cc(NC(=O)c4ccc(OC)c([N+](=O)[O-])c4)ccc3n2)CC1 | 2.21 | 2.42 | 2.13
CC(=NO)C1=C(O)C(c2ccccc2)N(c2ccccc2)C1=O (stereo not drawn) | 1.86 | 2.06 | 1.72
CN(Cc1cccc(C#N)c1)C1CCN(c2cc(NC(=O)c3cccc(F)c3)ccn2)CC1 | 3.81 | 5.32 | 4.33
COc1ccc2nccc(NC(=O)N3CCC(NCc4cc5c(F)ccc(F)c5[nH]4)CC3)c2n1 | 16.9 | 19.2 | 22.6
Cc1ncc([N+](=O)[O-])n1CCOC(=O)NC(Nc1ccc(Br)cc1)C(Cl)(Cl)Cl (stereo not drawn) | 2.8 | 0.15 | -1.63
Cc1noc(C)c1-c1ccc2c(Nc3ccc([N+](=O)[O-])cc3)c(C(N)=O)cnc2c1 | -0.67 | -0.09 | -0.76
Oc1ccc(CCNc2nc(NCCCOc3ccccc3-c3ccncc3)nc(N3CCNCC3)n2)cc1 | 3.68 | 5.15 | 5.3
COc1cc2nc(NCCN3CCOCC3)n3nc(-c4ccccc4)nc3c2cc1OC | 8.12 | 6.56 | 5.62
O=C(NCCCCN1CCC2c3cccc(O)c3CCC21)c1ccc(-c2ccccc2)cc1 (stereo not drawn) | 6.05 | 5.38 | 3.69
Cc1c(CNCCCNc2cc(=O)c3ccccc3[nH]2)sc(/C=N/O)c1Br | 5.48 | 3.79 | 5.31
Cc1ccccc1Cn1c(CN2CCC(C(=O)NC3CC3)CC2)cc2ccccc21 | 2.57 | 1.99 | 5.38
N#Cc1cccc(-c2cnc(N)c(-c3nc4cc(S(N)(=O)=O)ccc4[nH]3)c2)c1 | 1.03 | 1.38 | 2.21
